Source: PubChem BioAssay AID1159577 (Broad Institute, 2015)
Hit rate of the full screen: of about 1,300 compounds, about 240 (18%) were called active. About 8% were inconclusive and are not listed. How the calls were made is not given here. A selection follows. Measured potencies and affinities stand elsewhere.

Assay: HepG2 cell cytotoxicity, dose response, cytotoxicity control, cherry-picked samples (AID 1159577)
Conditions: HepG2 cytotoxicity counterscreen, plate reader; series mostly up to 19.5 µM

Compound | outcome
COc1ccc2c3c([nH]c2c1)[C@@H](CO)N(Cc1cccc(Cl)c1)CC31CCN(C(C)=O)CC1 | inactive
CN(C)c1ccc2c(c1)[C@@H]1C[C@H](CC(=O)N3CCc4ccccc4C3)O[C@@H](CO)[C@@H]1O2 | inactive
CO[C@@H]1CN(C)C(=O)c2ccc(NC(=O)NC3CCCCC3)cc2OC[C@@H](C)N(CCc2ccccc2)C[C@H]1C | inactive
O=C(Nc1ccc(F)cc1)N1C[C@H]2[C@@H](c3ccccc31)[C@@H](CO)N2Cc1cocn1 | inactive
COc1ccc(NC(=O)N2CC3(C2)CN(C(=O)C2CCC2)[C@H](CO)c2c3c3ccc(OC)cc3n2C)cc1 | inactive
C/C=C/c1ccccc1[C@H]1[C@@H](C#N)N(C(=O)NC2CCCC2)[C@H]1CO | inactive
COc1ccc(-c2ccc3c(c2)[C@H]2[C@H](CCN2C(=O)NC2CCCC2)[C@H](CO)N3C)cc1 | inactive
COc1ccc(-c2ccc3c(c2)[C@H]2[C@H](CCN2C(=O)C2CCCC2)[C@H](CO)N3C)cc1 | inactive
O=C(c1ccc(F)cc1)N1CC(=O)N2[C@H](C1)[C@@H](c1ccc(-c3cccnc3)cc1)[C@@H]2CO | inactive
CCCNC(=O)Nc1ccc2c(c1)C(=O)N(C)C[C@H](OC)[C@@H](C)CN(C(=O)C1CCOCC1)[C@H](C)CO2 | inactive
CO[C@@H]1CN(C)C(=O)c2ccc(NC(=O)Nc3ccccc3F)cc2OC[C@@H](C)N(Cc2ccccc2F)C[C@H]1C | inactive
O=C1CN(S(=O)(=O)c2ccccc2)C[C@H]2[C@H](c3ccc(C#CCc4ccccc4)cc3)[C@@H](CO)N12 | inactive
O=C1CN(S(=O)(=O)c2ccccc2)C[C@@H]2[C@H](c3ccc(C#CCc4ccccc4)cc3)[C@@H](CO)N12 | inactive
Cc1ccccc1S(=O)(=O)N1CC(=O)N2[C@H](CO)[C@H](c3ccc(C#CCC4CCCC4)cc3)[C@H]2C1 | inactive
Cc1ccccc1S(=O)(=O)N1CC(=O)N2[C@H](CO)[C@H](c3ccc(C#CC4CC4)cc3)[C@@H]2C1 | inactive
C[C@@H]1CN([C@@H](C)CO)C(=O)c2cccc(NC(=O)c3nc4ccccc4s3)c2O[C@H]1CN(C)C(=O)Nc1ccc2c(c1)OCO2 | inactive
CCNC(=O)c1cc2c(c(-c3cccc(-c4cc5ccccc5o4)c3)n1)[C@@H](CCO)N(C(=O)NC(C)C)C2 | inactive
CC(C)(C)[S@](=O)N1Cc2cc(C(=O)NCCN3CCCCC3)nc(-c3cccc(-c4ccc(C#N)cc4)c3)c2[C@@H]1CCO | inactive
COc1ccccc1S(=O)(=O)N(C)C[C@@H]1Oc2cc(/C=C/c3ccccc3)ccc2S(=O)(=O)N([C@H](C)CO)C[C@H]1C | inactive
O=C(c1ccccc1F)N1CC(=O)N2[C@H](CO)[C@H](c3ccc(-c4cccnc4)cc3)[C@H]2C1 | inactive
C[C@@H]1CN([C@@H](C)CO)C(=O)c2cccc(NC(=O)c3nc4ccccc4s3)c2O[C@H]1CN(C)C(=O)Nc1ccc(C(F)(F)F)cc1 | inactive
CCCNC(=O)N1[C@H](C#N)[C@H](c2ccc(-c3cccnc3)cc2)[C@H]1CO | inactive
COc1ccc2c3c([nH]c2c1)[C@@H](CO)N(Cc1ccccc1)CC31CCN(C(=O)c2cccnc2)CC1 | inactive
CS(=O)(=O)N1[C@H](C#N)[C@H](c2ccccc2-c2ccccc2)[C@H]1CO | inactive

Compound | outcome
Cc1ccc(S(=O)(=O)N(C)C[C@H]2Oc3ccc(NC(=O)c4ccncc4)cc3C(=O)N([C@@H](C)CO)C[C@@H]2C)cc1 | inactive
CO[C@H]1CN(C)C(=O)c2cc(NC(C)=O)ccc2OC[C@H](C)N(Cc2ccncc2)C[C@@H]1C | inactive
N#Cc1ccc(-c2ccc(C3[C@@H]4CN(C(=O)C5CC5)C[C@H]3N4)cc2)cc1 (stereo not given in full) | inactive
C[C@H]1CN([C@@H](C)CO)C(=O)c2ccccc2-c2ccccc2CO[C@@H]1CN(C)C(=O)Nc1ccc(-c2ccccc2)cc1 | inactive
COc1ccc2c3c([nH]c2c1)[C@@H](CO)N(Cc1ccccc1F)CC31CCN(C(=O)C2CCOCC2)CC1 | inactive
Cc1ccc(S(=O)(=O)N(C)C[C@@H]2OCc3ccccc3-c3c(n(C)c4ccccc34)C(=O)N([C@H](C)CO)C[C@@H]2C)cc1 | inactive
Cc1ccccc1S(=O)(=O)N(C)C[C@@H]1OCc2ccccc2-c2c(n(C)c3ccccc23)C(=O)N([C@@H](C)CO)C[C@@H]1C | inactive
COCC(=O)N1CC2(C1)CN(Cc1ccccc1F)[C@H](CO)c1[nH]c3cc(OC)ccc3c12 | inactive
CN(C)CC(=O)Nc1ccc2c(c1)[C@@H]1C[C@H](CC(=O)N3CCOCC3)O[C@@H](CO)[C@@H]1O2 | inactive
N#Cc1ccc(-c2ccc([C@@H]3[C@@H]4CN(S(=O)(=O)Cc5ccccc5)C[C@H]3N4)cc2)cc1 | inactive
N#Cc1ccc(-c2ccc([C@@H]3[C@@H]4CN(Cc5cocn5)C[C@H]3N4)cc2)cc1 | inactive
N#Cc1ccc(-c2ccc([C@@H]3[C@@H](CO)N4C(=O)CN(C(=O)C5CCC5)C[C@@H]34)cc2)cc1 | inactive
CCCC#Cc1ccc2c(c1)O[C@H](CN(C)C(=O)c1ccccc1F)[C@@H](C)CN([C@H](C)CO)S2(=O)=O | inactive
C/C=C/c1ccc2c(c1)[C@@H]1[C@@H](CCN1S(=O)(=O)c1ccccc1C)[C@H](CO)N2 | inactive
COc1cccc(CNC(=O)c2cc3c(c(-c4cccc(-c5ccncc5)c4)n2)[C@@H](CCO)N([S@](=O)C(C)(C)C)C3)c1 | inactive
C[C@H]1CN([C@@H](C)CO)S(=O)(=O)c2ccc(C#Cc3ccccc3F)cc2O[C@H]1CN(C)C(=O)c1ccc2c(c1)OCO2 | inactive
CCCNC(=O)c1cc2c(c(-c3cccc(-c4cc5ccccc5o4)c3)n1)[C@H](CCO)N(C(=O)NC(C)C)C2 | inactive
O=C(c1ccccc1F)N1CC(=O)N2[C@H](C1)[C@@H](c1ccc(-c3ccc(F)cc3)cc1)[C@@H]2CO | inactive
C/C=C/c1ccc([C@H]2[C@@H](CO)N(CC3CCCC3)C23CN(C(=O)CC2CC2)C3)cc1 | inactive
Cc1ccccc1S(=O)(=O)N1C[C@@H]2N[C@H](C1)C2c1ccc(-c2ccc(C#N)cc2)cc1 (stereo not given in full) | inactive
COc1cccc(CN2[C@@H]3CNC[C@H]2[C@H]3c2ccc(-c3ccccc3OC)cc2)c1 | inactive
COc1ccccc1-c1ccc([C@@H]2[C@@H](C#N)N[C@@H]2CO)cc1 | inactive
COc1ccccc1CN1C[C@@H]2N[C@H](C1)C2c1ccc(-c2ccncc2)cc1 (stereo not given in full) | inactive
CCCC(=O)N1CCC2(CC1)CN(Cc1cccnc1)[C@@H](CO)c1[nH]c3cc(OC)ccc3c12 | inactive

Compound | outcome
CCC(=O)N1CC2(C1)CN(S(=O)(=O)c1ccccc1)[C@@H](CO)c1[nH]c3cc(OC)ccc3c12 | inactive
CS(=O)(=O)N1[C@H](C#N)[C@H](c2ccccc2-c2ccc(F)cc2)[C@H]1CO | inactive
COc1ccc(S(=O)(=O)Nc2ccc3c(c2)CC(=O)N([C@H](C)CO)C[C@H](C)[C@H](CN(C)S(=O)(=O)c2ccc(C)cc2)O3)cc1 | inactive
N#C[C@@H]1[C@H](c2ccccc2C2=CCCCC2)[C@@H](CO)N1C(=O)c1cccc(F)c1 | inactive
COc1cccc(-c2ccc(C3[C@@H]4CN(C(=O)C5CC5)C[C@H]3N4)cc2)c1 (stereo not given in full) | inactive
COc1ccc(-c2ccc(C3[C@H]4CNC[C@@H]3N4C(=O)Nc3ccc(C(F)(F)F)cc3)cc2)cc1 (stereo not given in full) | inactive
O=C(Nc1ccc(C(F)(F)F)cc1)N1C[C@@H]2N[C@H](C1)C2c1ccc(-c2cccnc2)cc1 (stereo not given in full) | inactive
O=C(c1cnccn1)N1CC(=O)N2[C@@H](CO)[C@@H](c3ccc(C#CCc4ccccc4)cc3)[C@@H]2C1 | inactive
CCC(=O)N1CC2(C1)CN(Cc1cc(F)ccc1F)[C@H](CO)c1[nH]c3cc(OC)ccc3c12 | inactive
CC(C)(C)[S@@](=O)N1Cc2cc(C(=O)N3CCc4ccccc4C3)nc(-c3cccc(-c4ccncc4)c3)c2[C@H]1CCO | inactive
C[C@H]1CN([C@@H](C)CO)C(=O)CCCn2nncc2CO[C@H]1CN(C)C(=O)Nc1ccc(N2CCCCC2)cc1 | inactive
C[C@@H]1CN([C@H](C)CO)C(=O)c2cc(/C=C/c3ccccc3)cnc2O[C@H]1CN(C)C(=O)NC1CCCCC1 | inactive
CN(C)CC#Cc1ccc([C@@H]2[C@H](CO)N3C(=O)CN(C(=O)Cc4cccnc4)C[C@@H]23)cc1 | inactive
COCC(=O)Nc1ccc2c(c1)C(=O)N(C)C[C@H](OC)[C@H](C)CN(Cc1cccc(F)c1)[C@@H](C)CO2 | inactive
C[C@@H]1CN([C@H](C)CO)C(=O)c2cccc(NC(=O)c3nc4ccccc4s3)c2O[C@H]1CN(C)C(=O)Nc1ccc(C(F)(F)F)cc1 | inactive
CCCNC(=O)N1CCC2(CC1)CN(Cc1ccc(F)cc1)[C@@H](CO)c1[nH]c3cc(OC)ccc3c12 | inactive
CO[C@@H]1CN(C)C(=O)c2ccc(NC(=O)c3nc4ccccc4s3)cc2OC[C@@H](C)N(Cc2ccccc2)C[C@H]1C | inactive
COc1ccc(-c2ccc(C3[C@H]4CNC[C@@H]3N4S(=O)(=O)c3cccc(OC)c3)cc2)cc1 (stereo not given in full) | inactive
COc1cc(CN2[C@@H]3CNC[C@H]2C3c2ccc(-c3ccccc3)cc2)cc(OC)c1 (stereo not given in full) | inactive
CCC(=O)N1CC2(C1)CN(Cc1cccc(Cl)c1)[C@H](CO)c1[nH]c3cc(OC)ccc3c12 | inactive
C[C@@H]1CN([C@H](C)CO)C(=O)c2cccc(NS(=O)(=O)c3cccs3)c2O[C@H]1CN(C)Cc1ccc(C(F)(F)F)cc1 | inactive
COc1ccc(C#Cc2ccc3c(c2)O[C@H](CN(C)C(=O)Nc2cccc(OC)c2)[C@H](C)CN([C@@H](C)CO)S3(=O)=O)cc1 | inactive
